Holding throughout (assay): DAPPL (digital affinity profiling via proximity ligation, sequencing); 10 mM Tris-HCl pH 7.5, 50 mM NaCl, 1 mM DTT, 4% glycerol, room temperature, 30 min; GST-TFs on glutathione beads, 16-mer random dsDNA library, 0.1% formaldehyde crosslink after washing; high values mean tight binding
Experiment [1] addresses T1, FEV (Homo sapiens, UniProt Q99581 1-238).
T1 sequence: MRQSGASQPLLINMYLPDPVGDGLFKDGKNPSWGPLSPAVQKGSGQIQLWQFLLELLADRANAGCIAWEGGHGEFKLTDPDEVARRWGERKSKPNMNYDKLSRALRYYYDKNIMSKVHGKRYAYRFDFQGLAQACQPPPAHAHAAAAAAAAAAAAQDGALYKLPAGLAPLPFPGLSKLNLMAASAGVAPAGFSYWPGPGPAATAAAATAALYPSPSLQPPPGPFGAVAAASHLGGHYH
The settings on record: protein: recombinant; tags: N-terminal GST; dsDNA, one strand shown. In outline: (§1)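 Human transcription factors carrying a GST fusion were produced in yeast, bound to glutathione beads, tagged with DNA barcodes and pooled together with a tag-only sample. Each pool was held with 200 nmole of a random double-stranded 16-mer DNA library in Tris/NaCl/DTT/glycerol buffer for 30 min at room temperature, then washed, crosslinked in 0.1% formaldehyde, proximity-ligated with BsaI/T4 ligase (1 h, 37 °C), PCR-amplified and sequenced on an Illumina NextSeq500. Binding signal is the read frequency of each hexamer for a given factor divided by its frequency in the tag-only sample.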

Experiment [2] addresses ETV5 (Homo sapiens, UniProt P41161 1-510). Conditions: protein: recombinant; tags: N-terminal GST; dsDNA, one strand shown. In outline: as §1
The target in experiment [3] is HSF1 (Homo sapiens, UniProt Q00613 1-529). The settings on record: protein: recombinant; tags: N-terminal GST; chain copies: 3; dsDNA, one strand shown. In outline:
as §1

Experiment [4] deals with T2, SPIC (Homo sapiens, UniProt Q8N5J4 1-248).
T2 sequence: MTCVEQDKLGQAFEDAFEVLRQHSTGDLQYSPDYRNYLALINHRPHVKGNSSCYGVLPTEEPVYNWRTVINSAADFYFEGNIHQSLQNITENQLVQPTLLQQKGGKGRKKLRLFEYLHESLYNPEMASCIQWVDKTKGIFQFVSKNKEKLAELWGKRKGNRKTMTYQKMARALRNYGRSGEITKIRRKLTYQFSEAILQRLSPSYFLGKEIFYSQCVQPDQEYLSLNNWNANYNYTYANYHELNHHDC
The settings on record: protein: recombinant; tags: N-terminal GST; dsDNA, one strand shown. Summed up:
as §1

For experiment [5], the target named is ELF4 (Homo sapiens, UniProt Q99607 1-663). Conditions: protein: recombinant; tags: N-terminal GST; dsDNA, one strand shown. Summed up:
as §1

Experiment [6] concerns the target T3, ELK4 (Homo sapiens, UniProt P28324-2 1-405).
T3 sequence: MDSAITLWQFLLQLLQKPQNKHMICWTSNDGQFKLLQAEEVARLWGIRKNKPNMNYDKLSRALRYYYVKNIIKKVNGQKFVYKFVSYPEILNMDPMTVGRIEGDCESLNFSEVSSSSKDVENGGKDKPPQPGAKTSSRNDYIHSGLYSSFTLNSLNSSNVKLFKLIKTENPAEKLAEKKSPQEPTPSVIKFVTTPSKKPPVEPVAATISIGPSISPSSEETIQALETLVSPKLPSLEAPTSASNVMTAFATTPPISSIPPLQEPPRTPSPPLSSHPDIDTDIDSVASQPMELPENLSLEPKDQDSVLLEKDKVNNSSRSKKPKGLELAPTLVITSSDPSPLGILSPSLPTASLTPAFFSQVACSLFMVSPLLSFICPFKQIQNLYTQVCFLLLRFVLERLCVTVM
Conditions: protein: recombinant; tags: N-terminal GST; dsDNA, one strand shown. In outline: as §1

Experiment [7] has as its target T4, ETV2 (Homo sapiens, UniProt O00321 1-342).
T4 sequence: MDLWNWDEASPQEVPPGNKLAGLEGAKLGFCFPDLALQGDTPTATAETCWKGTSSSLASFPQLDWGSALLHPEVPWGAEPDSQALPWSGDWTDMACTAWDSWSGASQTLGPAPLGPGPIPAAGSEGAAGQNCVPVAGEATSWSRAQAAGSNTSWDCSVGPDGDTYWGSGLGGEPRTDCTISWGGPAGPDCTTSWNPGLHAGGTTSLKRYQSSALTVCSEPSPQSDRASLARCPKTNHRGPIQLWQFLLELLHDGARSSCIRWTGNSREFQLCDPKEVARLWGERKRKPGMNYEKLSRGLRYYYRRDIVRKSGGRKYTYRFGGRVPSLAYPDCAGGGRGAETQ
The settings on record: protein: recombinant; tags: N-terminal GST; dsDNA, one strand shown. In outline:
as §1

The target in experiment [8] is T5, ELF3 (Homo sapiens, UniProt P78545 1-371).
T5 sequence: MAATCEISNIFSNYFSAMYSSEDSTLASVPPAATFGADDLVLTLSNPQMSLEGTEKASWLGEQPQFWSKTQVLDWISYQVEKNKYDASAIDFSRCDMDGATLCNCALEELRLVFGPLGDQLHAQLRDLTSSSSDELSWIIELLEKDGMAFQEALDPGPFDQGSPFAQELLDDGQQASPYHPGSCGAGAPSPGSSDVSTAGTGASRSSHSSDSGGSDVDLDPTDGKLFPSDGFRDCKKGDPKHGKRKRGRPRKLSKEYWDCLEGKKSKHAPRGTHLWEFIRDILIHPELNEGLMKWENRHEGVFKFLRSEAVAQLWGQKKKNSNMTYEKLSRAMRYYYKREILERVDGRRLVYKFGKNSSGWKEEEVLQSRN
The settings on record: protein: recombinant; tags: N-terminal GST; dsDNA, one strand shown. Summed up: as §1

Experiment [9] has as its target CRX (Homo sapiens, UniProt O43186 1-299). Conditions: protein: recombinant; tags: N-terminal GST; dsDNA, one strand shown. Summed up:
as §1

The target of experiment [10] is ETV1 (Homo sapiens, UniProt P50549 1-477). The settings on record: protein: recombinant; tags: N-terminal GST; dsDNA, one strand shown. Summed up:
as §1

Experiment [11] has as its target T6, ERF (Homo sapiens, UniProt P50548 1-548).
T6 sequence: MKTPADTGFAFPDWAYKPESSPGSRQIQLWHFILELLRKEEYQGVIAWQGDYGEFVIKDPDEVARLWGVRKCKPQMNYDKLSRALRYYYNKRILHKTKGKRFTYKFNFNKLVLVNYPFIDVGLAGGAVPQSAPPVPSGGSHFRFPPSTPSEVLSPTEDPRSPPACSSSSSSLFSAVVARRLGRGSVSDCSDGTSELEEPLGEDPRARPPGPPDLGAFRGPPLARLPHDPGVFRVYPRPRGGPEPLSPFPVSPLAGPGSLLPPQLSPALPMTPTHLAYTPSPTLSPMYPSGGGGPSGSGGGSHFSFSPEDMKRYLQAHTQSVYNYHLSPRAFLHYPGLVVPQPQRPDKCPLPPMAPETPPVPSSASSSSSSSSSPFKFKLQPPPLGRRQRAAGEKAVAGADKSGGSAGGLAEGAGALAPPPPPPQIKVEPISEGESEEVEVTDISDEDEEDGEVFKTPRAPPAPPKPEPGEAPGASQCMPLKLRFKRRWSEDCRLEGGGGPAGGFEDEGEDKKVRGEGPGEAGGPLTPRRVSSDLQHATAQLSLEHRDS
Conditions: protein: recombinant; tags: N-terminal GST; dsDNA, one strand shown. In outline:
as §1

The target of experiment [12] is T7, ETV3L (Homo sapiens, UniProt Q6ZN32 1-361).
T7 sequence: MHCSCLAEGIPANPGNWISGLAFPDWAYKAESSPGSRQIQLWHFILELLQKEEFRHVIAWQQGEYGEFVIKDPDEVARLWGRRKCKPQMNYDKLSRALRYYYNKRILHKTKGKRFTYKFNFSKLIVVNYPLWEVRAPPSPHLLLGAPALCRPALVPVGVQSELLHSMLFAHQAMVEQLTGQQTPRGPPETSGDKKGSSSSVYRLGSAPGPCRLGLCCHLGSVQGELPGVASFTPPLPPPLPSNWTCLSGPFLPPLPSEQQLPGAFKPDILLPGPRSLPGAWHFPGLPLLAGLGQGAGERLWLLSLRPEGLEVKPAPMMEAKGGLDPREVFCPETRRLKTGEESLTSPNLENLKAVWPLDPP
The settings on record: protein: recombinant; tags: N-terminal GST; dsDNA, one strand shown. Summed up:
as §1

Experiment [13] addresses T8, ETS2 (Homo sapiens, UniProt P15036 1-469).
T8 sequence: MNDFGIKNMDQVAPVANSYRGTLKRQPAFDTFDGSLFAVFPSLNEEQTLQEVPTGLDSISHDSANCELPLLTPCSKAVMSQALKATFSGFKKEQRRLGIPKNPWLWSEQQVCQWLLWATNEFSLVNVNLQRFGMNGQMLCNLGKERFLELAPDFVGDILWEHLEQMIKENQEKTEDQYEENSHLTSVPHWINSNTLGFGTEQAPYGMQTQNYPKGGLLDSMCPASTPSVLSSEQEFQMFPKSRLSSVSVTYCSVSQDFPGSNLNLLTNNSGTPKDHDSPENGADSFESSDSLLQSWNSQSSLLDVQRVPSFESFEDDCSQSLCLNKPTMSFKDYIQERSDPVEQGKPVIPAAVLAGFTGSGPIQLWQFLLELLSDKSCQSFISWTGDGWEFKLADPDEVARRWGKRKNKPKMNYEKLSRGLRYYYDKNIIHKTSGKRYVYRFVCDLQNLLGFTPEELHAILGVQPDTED
The settings on record: protein: recombinant; tags: N-terminal GST; dsDNA, one strand shown. In outline:
as §1

Experiment [14] deals with T9, SPDEF (Homo sapiens, UniProt O95238 1-335).
T9 sequence: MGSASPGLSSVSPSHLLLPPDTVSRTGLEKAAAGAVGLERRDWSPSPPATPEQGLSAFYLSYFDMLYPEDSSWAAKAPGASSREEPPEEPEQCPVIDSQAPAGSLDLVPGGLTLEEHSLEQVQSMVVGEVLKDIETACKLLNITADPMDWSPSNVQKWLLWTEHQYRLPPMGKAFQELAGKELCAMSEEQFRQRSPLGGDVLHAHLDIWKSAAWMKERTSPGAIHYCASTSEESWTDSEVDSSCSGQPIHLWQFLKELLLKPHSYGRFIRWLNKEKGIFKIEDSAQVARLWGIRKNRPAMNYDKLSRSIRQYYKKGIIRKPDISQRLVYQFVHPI
The settings on record: protein: recombinant; tags: N-terminal GST; dsDNA, one strand shown. Summed up: as §1

Experiment [15] deals with T10, ETV7 (Homo sapiens, UniProt Q9Y603 1-341).
T10 sequence: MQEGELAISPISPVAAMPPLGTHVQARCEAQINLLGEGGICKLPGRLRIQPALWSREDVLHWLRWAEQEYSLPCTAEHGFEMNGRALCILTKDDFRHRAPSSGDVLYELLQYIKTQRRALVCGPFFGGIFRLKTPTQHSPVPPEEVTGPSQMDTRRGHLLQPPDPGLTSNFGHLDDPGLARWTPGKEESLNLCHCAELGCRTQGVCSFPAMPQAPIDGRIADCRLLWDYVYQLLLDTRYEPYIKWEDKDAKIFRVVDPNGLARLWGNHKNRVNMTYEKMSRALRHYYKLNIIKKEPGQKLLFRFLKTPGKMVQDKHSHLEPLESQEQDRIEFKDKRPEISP
Conditions: protein: recombinant; tags: N-terminal GST; dsDNA, one strand shown. Summed up:
as §1

For experiment [16], the target named is T11, ELF5 (Homo sapiens, UniProt Q9UKW6-2 1-255).
T11 sequence: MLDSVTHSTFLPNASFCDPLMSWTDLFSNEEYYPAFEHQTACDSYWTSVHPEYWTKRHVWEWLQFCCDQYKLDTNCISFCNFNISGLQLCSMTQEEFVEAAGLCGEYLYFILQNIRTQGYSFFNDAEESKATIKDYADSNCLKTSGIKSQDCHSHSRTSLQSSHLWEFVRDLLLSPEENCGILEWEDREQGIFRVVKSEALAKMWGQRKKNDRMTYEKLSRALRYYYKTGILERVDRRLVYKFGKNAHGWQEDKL
The settings on record: protein: recombinant; tags: N-terminal GST; dsDNA, one strand shown. Summed up: as §1

In experiment [17] the target is T12, ETV3 (Homo sapiens, UniProt P41162-2 1-143).
T12 sequence: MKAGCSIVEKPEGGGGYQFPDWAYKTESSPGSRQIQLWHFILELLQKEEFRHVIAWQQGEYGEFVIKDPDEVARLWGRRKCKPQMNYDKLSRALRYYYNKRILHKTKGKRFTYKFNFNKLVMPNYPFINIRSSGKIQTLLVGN
The settings on record: protein: recombinant; tags: N-terminal GST; dsDNA, one strand shown. Summed up:
as §1

Experiment [18] deals with ETV6 (Homo sapiens, UniProt P41212 1-452). The settings on record: protein: recombinant; tags: N-terminal GST; dsDNA, one strand shown. In outline: as §1

Consider one sequence from publication PMC7862700, “An all-to-all approach to the identification of sequence-specific readers for epigenetic DNA modifications on cytosine”.

HSF1, sequence (Q00613 whole entry): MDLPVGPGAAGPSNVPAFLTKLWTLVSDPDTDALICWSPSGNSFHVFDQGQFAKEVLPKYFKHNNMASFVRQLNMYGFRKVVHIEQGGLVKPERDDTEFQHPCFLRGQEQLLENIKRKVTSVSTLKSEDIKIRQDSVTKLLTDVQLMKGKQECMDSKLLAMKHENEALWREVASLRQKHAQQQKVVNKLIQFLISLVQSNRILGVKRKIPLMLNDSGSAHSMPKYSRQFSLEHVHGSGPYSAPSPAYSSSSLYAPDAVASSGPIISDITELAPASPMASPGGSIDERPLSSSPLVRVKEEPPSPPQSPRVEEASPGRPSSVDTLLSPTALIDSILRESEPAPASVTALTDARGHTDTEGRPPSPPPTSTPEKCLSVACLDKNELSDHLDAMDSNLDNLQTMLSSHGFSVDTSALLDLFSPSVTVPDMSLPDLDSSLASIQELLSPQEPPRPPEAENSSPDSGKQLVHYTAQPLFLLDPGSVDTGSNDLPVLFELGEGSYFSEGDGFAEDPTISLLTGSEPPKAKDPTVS
ELF4, sequence (Q99607 whole entry): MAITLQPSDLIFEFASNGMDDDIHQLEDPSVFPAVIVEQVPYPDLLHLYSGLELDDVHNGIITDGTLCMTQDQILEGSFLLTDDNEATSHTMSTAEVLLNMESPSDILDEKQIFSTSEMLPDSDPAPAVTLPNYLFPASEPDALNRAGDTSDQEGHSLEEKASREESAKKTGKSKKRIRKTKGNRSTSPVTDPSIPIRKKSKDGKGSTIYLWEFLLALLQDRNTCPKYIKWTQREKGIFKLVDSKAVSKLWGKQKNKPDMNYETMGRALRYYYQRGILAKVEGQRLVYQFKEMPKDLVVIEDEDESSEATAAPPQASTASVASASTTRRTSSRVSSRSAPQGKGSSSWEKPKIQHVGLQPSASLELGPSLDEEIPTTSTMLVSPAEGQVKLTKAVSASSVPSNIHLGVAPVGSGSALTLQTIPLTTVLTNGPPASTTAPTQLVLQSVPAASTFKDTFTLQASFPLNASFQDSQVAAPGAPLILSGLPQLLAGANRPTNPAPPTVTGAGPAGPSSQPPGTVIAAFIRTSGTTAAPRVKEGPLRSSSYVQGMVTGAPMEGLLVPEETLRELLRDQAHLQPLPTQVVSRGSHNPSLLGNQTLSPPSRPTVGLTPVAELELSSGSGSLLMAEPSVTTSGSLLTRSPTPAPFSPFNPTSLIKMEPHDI
ETV6, sequence (P41212 whole entry): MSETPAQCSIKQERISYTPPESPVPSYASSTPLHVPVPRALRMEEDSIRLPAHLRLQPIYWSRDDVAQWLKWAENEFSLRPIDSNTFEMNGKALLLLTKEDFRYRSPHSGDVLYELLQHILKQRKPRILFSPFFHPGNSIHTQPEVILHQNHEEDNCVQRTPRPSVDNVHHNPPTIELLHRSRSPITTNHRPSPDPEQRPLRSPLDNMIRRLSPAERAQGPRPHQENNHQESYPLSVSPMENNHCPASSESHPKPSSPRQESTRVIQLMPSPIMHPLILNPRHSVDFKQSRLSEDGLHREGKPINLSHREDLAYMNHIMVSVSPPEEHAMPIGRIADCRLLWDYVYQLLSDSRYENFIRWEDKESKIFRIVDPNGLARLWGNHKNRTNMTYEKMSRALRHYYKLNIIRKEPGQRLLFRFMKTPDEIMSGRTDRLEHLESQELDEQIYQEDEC
ETV5, sequence (P41161 whole entry): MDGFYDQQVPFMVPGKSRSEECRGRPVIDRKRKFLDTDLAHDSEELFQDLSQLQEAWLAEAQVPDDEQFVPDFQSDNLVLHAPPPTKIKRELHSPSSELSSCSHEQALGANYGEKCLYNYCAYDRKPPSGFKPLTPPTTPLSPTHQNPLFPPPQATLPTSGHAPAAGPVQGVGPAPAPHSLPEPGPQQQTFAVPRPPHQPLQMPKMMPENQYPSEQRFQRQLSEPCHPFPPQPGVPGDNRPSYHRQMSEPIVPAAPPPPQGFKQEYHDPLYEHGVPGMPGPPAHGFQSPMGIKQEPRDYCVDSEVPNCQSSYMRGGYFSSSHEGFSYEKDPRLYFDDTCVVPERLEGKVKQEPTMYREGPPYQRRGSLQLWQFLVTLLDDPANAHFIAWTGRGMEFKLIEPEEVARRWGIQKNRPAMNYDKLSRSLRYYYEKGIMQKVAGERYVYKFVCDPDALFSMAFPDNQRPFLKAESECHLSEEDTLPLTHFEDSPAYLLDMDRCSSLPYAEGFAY
CRX, sequence (O43186 whole entry): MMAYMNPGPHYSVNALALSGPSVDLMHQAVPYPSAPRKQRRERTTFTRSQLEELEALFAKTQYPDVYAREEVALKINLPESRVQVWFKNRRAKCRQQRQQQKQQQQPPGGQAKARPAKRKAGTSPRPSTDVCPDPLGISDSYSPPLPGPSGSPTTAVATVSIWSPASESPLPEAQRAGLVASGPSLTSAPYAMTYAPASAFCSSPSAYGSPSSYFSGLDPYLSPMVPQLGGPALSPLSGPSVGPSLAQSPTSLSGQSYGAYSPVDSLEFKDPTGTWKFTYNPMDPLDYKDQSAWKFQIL
ETV1, sequence (P50549 whole entry): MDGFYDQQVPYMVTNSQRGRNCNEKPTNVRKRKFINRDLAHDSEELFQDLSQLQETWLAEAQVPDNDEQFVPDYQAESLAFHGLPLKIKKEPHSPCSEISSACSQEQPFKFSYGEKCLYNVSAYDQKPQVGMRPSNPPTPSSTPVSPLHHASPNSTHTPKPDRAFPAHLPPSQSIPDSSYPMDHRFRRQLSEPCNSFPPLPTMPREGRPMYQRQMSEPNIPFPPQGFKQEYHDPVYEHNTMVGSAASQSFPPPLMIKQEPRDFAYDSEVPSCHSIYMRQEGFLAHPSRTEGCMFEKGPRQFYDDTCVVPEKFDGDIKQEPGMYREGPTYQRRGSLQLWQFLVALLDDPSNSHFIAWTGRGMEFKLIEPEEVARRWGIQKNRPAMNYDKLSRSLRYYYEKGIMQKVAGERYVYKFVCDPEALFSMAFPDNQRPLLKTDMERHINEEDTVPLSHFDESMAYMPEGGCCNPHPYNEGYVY

On to AATTGT, for which the binding signal in [1] was 1.25 fold enrichment (6-mer frequency, TF over GST control); in [2] it was 1.2 fold enrichment (6-mer frequency, TF over GST control); in experiment [3] it was 1.18 fold enrichment (6-mer frequency, TF over GST control); in experiment [4], 1.26 fold enrichment (6-mer frequency, TF over GST control); in [5], 1.29 fold enrichment (6-mer frequency, TF over GST control); in experiment [6] it was 1.14 fold enrichment (6-mer frequency, TF over GST control). For the same sequence, the binding signal in experiment [7] is 1.33 fold enrichment (6-mer frequency, TF over GST control); in experiment [8], 1.31 fold enrichment (6-mer frequency, TF over GST control); in experiment [9], 1.17 fold enrichment (6-mer frequency, TF over GST control); in experiment [10] it was 1.22 fold enrichment (6-mer frequency, TF over GST control); in experiment [11], 1.36 fold enrichment (6-mer frequency, TF over GST control); in experiment [12] it was 1.29 fold enrichment (6-mer frequency, TF over GST control). In addition, the binding signal in [13] is 1.31 fold enrichment (6-mer frequency, TF over GST control); in [14] it was 1.21 fold enrichment (6-mer frequency, TF over GST control); in experiment [15], 1.39 fold enrichment (6-mer frequency, TF over GST control); in experiment [16], 1.35 fold enrichment (6-mer frequency, TF over GST control); in experiment [17] it was 1.31 fold enrichment (6-mer frequency, TF over GST control); in experiment [18], 1.26 fold enrichment (6-mer frequency, TF over GST control).
